Experimental data: PubChem BioAssay AID1159580 (chemical genetic matrix, 2015)
In all, about 5,500 compounds went through this assay and about 2,000 (36%) were called active. About 18% were inconclusive and are not listed. Rule as the data show it: active = normalized growth mostly below about 0.91 (no sharp cut-off); inconclusive = no clear call, values can overlap the other calls; inactive = mostly above about 0.92. Some of the results follow.

Assay: chemical genetic growth profiling, strain panel (AID 1159580);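 also: tested at 20 µM; growth read once vehicle control cultures reached saturation at 30 °C; 1 = growth at the plate median or of vehicle wells; lower values mean less growth of the strain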
Details: S. cerevisiae deletion strains, growth OD

Measured: normalized growth

O=C(NNc1cc(C(F)(F)F)cc(C(F)(F)F)c1)c1cnc2n(c1=O)CCS2
inactive: locus YAR019C, strain CDC15, hits give low values 0.985 | locus YBL105C, strain PKC1, hits give low values 0.987 | locus YBR135W, strain CKS1, hits give low values 0.99 | locus YBR136W, strain MEC1, hits give low values 0.983 | locus YBR160W, strain CDC28, hits give low values 0.99 | locus YDL017W, strain CDC7, hits give low values 0.986 | locus YDL028C, strain MPS1, hits give low values 0.991 | locus YDL101C, strain DUN1, hits give low values 0.983 | locus YDL108W, strain KIN28, hits give low values 1 | locus YDL132W, strain cdc53, hits give low values 0.998 | locus YDL214C, strain PRR2, hits give low values 0.992 | locus YDR052C, strain DBF4, hits give low values 0.991 | locus YDR054C, strain cdc34, hits give low values 0.993 | locus YDR226W, strain ADK1, hits give low values 0.987 | locus YDR477W, strain SNF1, hits give low values 0.994 | locus YER123W, strain YCK3, hits give low values 0.936 | locus YER133W, strain GLC7, hits give low values 0.977 | locus YFL009W, strain cdc4, hits give low values 0.987 | locus YFL029C, strain CAK1, hits give low values 1 | locus YFR003C, strain YPI1, hits give low values 0.999 | locus YFR019W, strain FAB1, hits give low values 0.982 | locus YFR028C, strain CDC14, hits give low values 0.983 | locus YGR040W, strain KSS1, hits give low values 1 | locus YGR052W, strain FMP48, hits give low values 1.03 | locus YGR092W, strain DBF2, hits give low values 0.961 | locus YHR030C, strain SLT2, hits give low values 0.939 | locus YHR079C, strain IRE1, hits give low values 0.972 | locus YHR082C, strain KSP1, hits give low values 1.01 | locus YHR205W, strain SCH9, hits give low values 0.938 | locus YIL147C, strain SLN1, hits give low values 0.988 | locus YJL095W, strain BCK1, hits give low values 0.98 | locus YJL128C, strain PBS2, hits give low values 1.02 | locus YJL157C, strain FAR1, hits give low values 0.996 | locus YJR016C, strain ILV3, hits give low values 0.99 | locus YJR066W, strain TOR1 (second series), hits give low values 0.995 | locus YJR066W, strain TOR1, hits give low values 0.974 | locus YKL048C, strain ELM1, hits give low values 0.971 | locus YKL067W, strain YNK1, hits give low values 0.995 | locus YKL101W, strain HSL1, hits give low values 1.01 | locus YKL193C, strain SDS22, hits give low values 0.986 | locus YKL203C, strain TOR2, hits give low values 1.03 | locus YLR113W, strain HOG1, hits give low values 0.883 | locus YLR133W, strain CKI1, hits give low values 1.01 | locus YLR403W, strain SFP1, hits give low values 0.99 | locus YML070W, strain DAK1, hits give low values 0.973 | locus YMR001C, strain CDC5, hits give low values 0.995 | locus YMR205C, strain PFK2 (second series), hits give low values 1.01 | locus YMR277W, strain FCP1, hits give low values 0.992 | locus YNL006W, strain LST8, hits give low values 1 | locus YNL020C, strain ARK1, hits give low values 1 | locus YNL161W, strain CBK1, hits give low values 0.98 | locus YNL183C, strain NPR1, hits give low values 0.962 | locus YNL207W, strain RIO2, hits give low values 0.996 | locus YNL222W, strain SSU72, hits give low values 0.988 | locus YNL307C, strain MCK1 (second series), hits give low values 0.935 | locus YOL078W, strain AVO1, hits give low values 0.992 | locus YOL136C, strain PFK27, hits give low values 0.971 | locus YOR061W, strain CKA2, hits give low values 1.02 | locus YOR119C, strain RIO1, hits give low values 0.983 | locus YOR231W, strain MKK1, hits give low values 0.979 | locus YOR329C, strain SCD5, hits give low values 0.983 | locus YPL031C, strain PHO85, hits give low values 0.983 | locus YPL153C, strain RAD53, hits give low values 0.986 | locus YPL204W, strain HRR25, hits give low values 0.982 | locus YPL209C, strain IPL1, hits give low values 0.984 | locus YPL256C, strain CLN2, hits give low values 0.936 | locus YPR025C, strain CCL1, hits give low values 0.972 | locus YPR106W, strain ISR1, hits give low values 0.995 | locus YPR111W, strain DBF20, hits give low values 0.997 | strain NNK1, hits give low values 0.988 | strain TSCII, hits give low values 0.987
